# According to PubChem BioAssay AID1053124 (Broad Institute, 2014):
# Potency and affinity values are given separately. The source made the active and inactive calls.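 How the source made its calls: active means cell killing whose fitted half-effect concentration is at most twice the top valid dose tested; inconclusive means flat curve with 30 to 70% killing, or a poor fit; inactive means effect in the rising direction, plus the rest.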
# Assay: viability loss in A549 lung cells – cell-based, ATP luminescence, cherry-pick, set 2, cytotoxicity control, dose response (AID 1053124);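 further: 0% = neutral control wells and -100% = mitoxantrone 10 µM positive control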
# Settings: ATP luminescence (CellTiter-Glo), 72 h; series mostly up to 26 µM; activity change, negative = cytotoxicity: at the top concentration
row,Structure (SMILES),"activity change, negative = cytotoxicity"
1,CC(C)OP(=O)(O)NC(=O)c1ccccc1,-10.1% (inactive)
2,N#CC1=C(N)Oc2cc(O)ccc2C1c1ccc2c(c1)OCO2 (stereo not drawn),15.8% (inactive)
3,CC12CC(c3ccccc3O1)C(C(=O)OCc1ccccc1)C(=O)N2 (stereo not drawn),0.989% (inactive)
